For 14 compounds, composite z-score and z-score results are on record in PubChem BioAssay.

Activity calls are given as the source filed them. Unless noted, the rule behind the calls is not given here.

Assay [1] deals with Wnt5a (protein binding on small-molecule microarray). In words: Wnt5a binders on small-molecule microarray, primary screen, biophysical, 635/667 nm fluorescence (AID 1142).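 Note: fluorescence read at 667 nm with signal to noise per printed feature.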 Conditions: 635 nm fluorescence, higher = more signal.
A short description of assay [2]: cell viability in Huh7 cells, primary screen, cytotoxicity control for HCV replication inhibitor project, CellTiter-Glo luminescence, basal, 48 h (AID 1143).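 Note: Huh7 hepatoma cells carrying a hepatitis C replication reporter with no stimulus; test concentration not given here.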 The conditions noted are these: Huh7 HCV replicon, higher = more signal, called active from +8 up or from −8 down.
The nature of assay [3]: P. aeruginosa biofilm formation inhibitors, primary screen, PAO1 strain, BacTiter-Glo luminescence, LB-PBS (AID 1144). Conditions: 12 h, higher = more signal.
A short description of assay [4]: CREB reporter modulators without forskolin, primary screen, cell-based, PC12, CRE-LacZ reporter, unstimulated (AID 1145). Conditions: no forskolin, luminescence, 4.5 h, higher = more signal, called active from +8 up or from −8 down.
Assay [5] can be described thus: CREB reporter modulators under forskolin, primary screen, cell-based, PC12, CRE-LacZ reporter, forskolin-stimulated (AID 1146).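 Note: PC12 cells with 6xCRE LacZ reporter stimulated by forskolin 10 µM; beta-galactosidase reporter signal reflecting CREB driven transcription.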 Conditions: luminescence, 4.5 h, higher = more signal, called active from +8 up or from −8 down.
Assay [6] addresses Streptavidin (Streptomyces avidinii) (UniProt P22629). Nature of the assay: streptavidin binders on small-molecule microarray, primary screen, artefact control for SMM compound annotation, biophysical, 635/667 nm fluorescence (AID 1147).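 Note: signal reflects streptavidin binding to arrayed compounds as a control protein.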 Conditions: streptavidin binding, higher = more signal.
Assay [7] is described as follows: small-molecule binders of probe aInhba, primary screen, biochemical, small-molecule microarray, 635/667 nm fluorescence (AID 1148).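 Note: score merges 667nm spot fluorescence with signal-to-noise for antibody binding to printed compounds.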 Conditions: higher = more signal.
In assay [8] the target is Torsin-1A (Homo sapiens) (UniProt O14656). Nature of the assay: torsin A binders from cell lysate, primary screen, small-molecule microarray, wild-type, 635/667 nm (AID 1149). Conditions: COS7 hTOR1A-WT lysate, 635 nm fluorescence, higher = more signal.
Assay [9] shares this target. Nature of the assay: small-molecule binders of mutant TOR1A in lysate, primary screen, cell lysate, small-molecule microarray, COS7 lysate, 635/667 nm fluorescence (AID 1150).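 Note: score pools 667 nm emission and signal to noise measuring lysate protein binding.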 Conditions: COS7 hTOR1A mutant lysate, 635 nm fluorescence, higher = more signal.
For assay [10], the system named is Sonic hedgehog protein (Shh). Nature of the assay: small-molecule binders of Shh protein, primary screen, biochemical, small-molecule microarray, 635/667 nm fluorescence (AID 1151).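 Note: Shh protein binding to compounds spotted on small-molecule microarray slides; score combines spot fluorescence intensity with signal-to-noise across triplicate slides.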 The conditions noted are these: small-molecule microarray binding, 635 nm fluorescence; higher = more signal.

Streptavidin (Streptomyces avidinii), sequence (P22629 whole entry, looked up): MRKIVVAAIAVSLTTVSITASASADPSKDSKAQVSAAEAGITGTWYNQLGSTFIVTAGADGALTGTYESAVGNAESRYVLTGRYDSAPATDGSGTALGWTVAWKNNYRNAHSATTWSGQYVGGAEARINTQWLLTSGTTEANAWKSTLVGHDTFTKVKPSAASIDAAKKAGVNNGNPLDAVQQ
Torsin-1A (Homo sapiens), sequence (O14656 whole entry, looked up): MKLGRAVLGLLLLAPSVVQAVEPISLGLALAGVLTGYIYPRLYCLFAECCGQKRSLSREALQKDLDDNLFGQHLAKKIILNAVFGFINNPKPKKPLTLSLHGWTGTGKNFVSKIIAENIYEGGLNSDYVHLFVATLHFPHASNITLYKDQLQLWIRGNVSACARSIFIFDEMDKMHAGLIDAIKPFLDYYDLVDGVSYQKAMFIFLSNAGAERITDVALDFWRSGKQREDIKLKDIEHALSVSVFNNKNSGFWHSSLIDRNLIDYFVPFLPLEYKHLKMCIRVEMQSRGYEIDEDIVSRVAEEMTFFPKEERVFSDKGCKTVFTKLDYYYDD

In the case of `Cc1ccc(N2C(=O)c3ccccc3[C@@H](C(=O)NCC(F)(F)F)[C@@H]2c2ccc(CO)cc2)nc1`, the composite z-score in [1] is 0.0023; in assay [6], -1.62; in [7], 0.17; with Torsin-1A (Homo sapiens) [8], -1.76; with Torsin-1A (Homo sapiens) [9] it was -1.78; in assay [10] it was 0.0716. Also, the z-score in assay [2] was -0.977 (inactive); in [3], 0.00438 (inactive); in assay [4], 0.791 (inactive); in assay [5], 0.495 (inactive).
With `[N-]=[N+]=NCc1ccccc1C[C@@]1(C(=O)O)N=C(c2ccc(OCCCO)cc2)O[C@@H]1c1ccccc1N=[N+]=[N-]`, the composite z-score is -0.0964 in [1]; 0.312 in assay [6]; 0.0073 in [7]; 0.0819 with Torsin-1A (Homo sapiens) [8]; 0.0245 in the assay with Torsin-1A (Homo sapiens) [9]; -0.165 in assay [10]. Besides, the z-score in assay [2] is -2.2 (inactive); in [3], -0.439 (inactive); in [4], 0.488 (inactive); in assay [5], 0.142 (inactive).
Take `O=C1O[C@H](c2ccccc2)[C@H](c2ccccc2)N2[C@H]1[C@@H](C(=O)NC[C@H](O)c1ccccc1)[C@]1(C(=O)Nc3ccc(C#CC4(O)CCCCCC4)cc31)[C@H]2c1ccc(OCCO)cc1`: the composite z-score in assay [1] was 0.288; in assay [6], 0.463; in assay [7], 0.0082; with Torsin-1A (Homo sapiens) [8] it was 0.127; with Torsin-1A (Homo sapiens) [9], 0.644; in assay [10] it was 0.756. The z-score is -5.26 (inactive) in assay [2], -0.37 (inactive) in assay [3], -0.231 (inactive) in assay [4] and -0.581 (inactive) in assay [5].
Regarding `COc1ccc([C@H]2C[C@H]3C(Br)=C[C@]2(OC)C(=O)[C@]32CO2)cc1`, the composite z-score is -0.225 in assay [1]; -0.0817 in [6]; -0.128 in assay [7]; 0.806 with Torsin-1A (Homo sapiens) [8]; -0.278 with Torsin-1A (Homo sapiens) [9]; -0.038 in [10]. Also, the z-score in assay [2] was 0.147 (inactive); in assay [3], -0.64 (inactive); in [4] it was 0.586 (inactive); in assay [5], 2.58 (inactive).
Turning to `COCCOC(=O)N1C(=O)[C@@]2(c3cc(C#CCNC(N)=O)ccc31)[C@H](c1ccccc1OCCO)N1[C@H](c3ccccc3)[C@H](c3ccccc3)OC(=O)[C@H]1[C@@H]2C(=O)NC[C@H](O)c1ccccc1`, the composite z-score in [1] was 0.439; in assay [6] it was 0.903; in [7], -0.0375; in the assay with Torsin-1A (Homo sapiens) [8], 0.834; in the assay with Torsin-1A (Homo sapiens) [9], 0.525; in [10], 1.87. Further, the z-score in assay [2] is -0.429 (inactive); in [3], -0.209 (inactive); in assay [4], -1 (inactive); in assay [5], 0.172 (inactive).
With `C=C(C)[C@@H]1CC=C(C(O)C2C=CC3C(=O)NC(=O)C3N2Nc2ccccn2)CC1` (stereo not given in full), the composite z-score in assay [1] is 0.742; in assay [6], 0.717; in assay [7], 0.093; in the assay with Torsin-1A (Homo sapiens) [8], 1.1; with Torsin-1A (Homo sapiens) [9], 0.705; in [10] it was 2.28. Further, the z-score is 0.715 (inactive) in assay [2], -0.555 (inactive) in [3], -0.14 (inactive) in assay [4] and 0.621 (inactive) in [5].
As to `COc1ccc([Si](C)(C)[C@H]2[C@H](CC(=O)N(CCO)Cc3ccccc3)O[C@@]3(C(=O)N(C)c4ccccc43)[C@@H]2C)cc1`, the composite z-score was 0.321 in [1]; 0.153 in [6]; -0.0986 in assay [7]; 0.0317 in the assay with Torsin-1A (Homo sapiens) [8]; 0.83 in the assay with Torsin-1A (Homo sapiens) [9]; 1.65 in assay [10]. Also, the z-score in assay [2] is -5.59 (inactive); in assay [3], -0.306 (inactive); in assay [4] it was 4.69 (inactive); in assay [5], 0.0125 (inactive).
`COc1cc(CO)cc(I)c1O[C@H]1C=C(C(=O)NCCO)C[C@@H](N(CC2CCCCC2)C(=O)c2cc3ccccc3oc2=O)[C@@H]1O`: the composite z-score in assay [1] is 0.159; in assay [6], 0.745; in assay [7], -0.0332; with Torsin-1A (Homo sapiens) [8], 0.0653; with Torsin-1A (Homo sapiens) [9], 0.0077; in assay [10], 0.568. In addition, the z-score in assay [2] was -0.0365 (inactive); in [3], -0.143 (inactive); in [4] it was 1.13 (inactive); in assay [5] it was -1.27 (inactive).
Regarding `COC(=O)[C@H]1[C@@H]2COc3ccccc3[C@H]2N[C@H]1C(=O)OC`, the composite z-score in [1] was -0.0215; in [6], -0.142; in assay [7], -0.118; with Torsin-1A (Homo sapiens) [8] it was 0.425; with Torsin-1A (Homo sapiens) [9], 0.775; in assay [10] it was 0.264. Also, the z-score in assay [2] was 0.508 (inactive); in assay [3], -0.411 (inactive); in assay [4], 2.13 (inactive); in assay [5], -0.827 (inactive).
On to `NC(=O)NCC#Cc1ccc2c(c1)[C@]1(C(=O)N2)[C@H](c2ccccc2OCCO)N2[C@H](c3ccccc3)[C@H](c3ccccc3)OC(=O)[C@H]2[C@@H]1C(=O)N1CCN(c2ncccn2)CC1`, for which the composite z-score in assay [1] is -0.186; in [6], 0.182; in [7], -0.0762; with Torsin-1A (Homo sapiens) [8], 0.0759; with Torsin-1A (Homo sapiens) [9], 0.272; in assay [10] it was 0.831. Also, the z-score in [2] was -4.21 (inactive); in assay [3], -0.681 (inactive); in [4], -0.0515 (inactive); in assay [5] it was 0.889 (inactive).
Consider `Cc1ccc(S[C@]2(C(=O)O)CC(=O)N(Cc3cc(C(F)(F)F)cc(C(F)(F)F)c3)[C@@H]2c2ccc(CO)cc2I)cc1`, for which the composite z-score in assay [1] was 0.176; in assay [6], -0.718; in assay [7], -0.106; with Torsin-1A (Homo sapiens) [8], -1.1; in the assay with Torsin-1A (Homo sapiens) [9] it was -0.3; in assay [10] it was 0.42. Also, the z-score in assay [2] is -2.71 (inactive); in [3] it was 0.519 (inactive); in [4] it was 0.261 (inactive); in assay [5], 0.859 (inactive).
As to `CC(=O)NCCCC[C@@H]1NC(=O)[C@H]2C[C@@H](C(=O)NCCCCCCN(C)C)[C@@H](c3cccc(OCCO)c3)N2C1=O`, the composite z-score in assay [1] worked out at 0.906; in assay [6], 0.369; in assay [7], 0.222; in the assay with Torsin-1A (Homo sapiens) [8], 1.37; with Torsin-1A (Homo sapiens) [9], 1.88; in assay [10], 2.22. For the same compound, the z-score in [2] was -0.102 (inactive); in [3], -0.542 (inactive); in assay [4] it was 0.0084 (inactive); in assay [5], 0.172 (inactive).
With `Cc1ccc(S[C@]2(C(=O)NC3CC3)CC(=O)N(Cc3cc(C(F)(F)F)cc(C(F)(F)F)c3)[C@@H]2c2ccc(CO)cc2)cc1`, the composite z-score in assay [1] was 0.134; in assay [6] it was -0.103; in assay [7], -0.128; with Torsin-1A (Homo sapiens) [8], -0.408; with Torsin-1A (Homo sapiens) [9], 0.227; in assay [10] it was 1.38. Besides, the z-score in [2] was -2.38 (inactive); in [3], -1.59 (inactive); in assay [4] it was -0.374 (inactive); in [5], 0.121 (inactive).
As for `C[C@@H]1NC(=O)[C@H](Cc2ccccc2)NC(=O)[C@@]23C(=O)N[C@@H](Cc4ccccc4)C2[C@H](C)[C@@]2(C)O[C@H]2C3/C=C/C/C=C\CNC1=O` (stereo not given in full), the composite z-score in assay [1] was -0.401; in [6], -0.528; in [7], -0.128; with Torsin-1A (Homo sapiens) [8], -0.0926; with Torsin-1A (Homo sapiens) [9] it was -0.0686; in [10], 0.596. For the same compound, the z-score in assay [2] is 0.0081 (inactive); in assay [3] it was 0.683 (inactive); in assay [4], 0.125 (inactive); in assay [5], 0.349 (inactive).
